# Test results published in PubChem BioAssay AID1625 (Sanford-Burnham Center for Chemical Genomics, 2009).
# Among all 190,000 compounds or so, about 570 (0.3%) were called active.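 How the source made its calls: active means z-score above 3 at 5 µM with at least 500 cells counted in the well; inconclusive means wells under 500 cells, flagged as cytotoxic or low count; inactive means the rest.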 Only a selection was taken, and actives are over-represented in it overall.
# Assay: up-regulation of insulin promoter-GFP reporter – imaging, high-content screening, mouse beta cells (AID 1625);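 on cell count: total cells summed across four imaged fields per well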
# Settings: MIN6 insulin promoter-GFP reporter, at 5 µM; cell count: measured here: cytotoxicity, nuclei count; z-score: stronger effect = higher value
SMILES,cell count,z-score
N#C/C(=C\N1CCOCC1)S(=O)(=O)c1ccc(Cl)cc1,930 cells,-0.15 (inactive)
Cc1cccc(C(=O)Nc2ccccc2C(=O)NCc2cccnc2)c1,1550 cells,0.35 (inactive)
CCOc1c(Nc2cccc(Cl)c2)c(=O)c1=O,1030 cells,0.15 (inactive)
OC(c1ccccc1)C(CN1CCOCC1)c1ccccc1 (centres undefined),1160 cells,-0.19 (inactive)
CC(C)CCN1CCN(C/C=C/c2ccco2)CC1CCO (centres undefined),1410 cells,1.56 (inactive)
COc1ccc(C2C(C(=O)N3CCN(c4ccc(OC)cc4)CC3)c3ccccc3C(=O)N2C)cc1 (centres undefined),1330 cells,-1.17 (inactive)
O=C1CCCCC1C(=O)c1ccccc1 (centres undefined),991 cells,-0.12 (inactive)
COc1ccc(-c2nnn(CC(=O)N(CCO)C(C(=O)NC3CCCC3)c3ccc(F)cc3)n2)cc1 (centres undefined),941 cells,3.28 (active)
CCCS(=O)(=O)C(=C1Nc2ccccc2N1)S(=O)(=O)CCC,1240 cells,0.09 (inactive)
O=C(NN1C(=O)C2C(C1=O)C1C=CC2C12CC2)c1ccccc1Cl (centres undefined),1130 cells,-0.03 (inactive)
CCOc1ccc(OCC)c(-c2c(=O)n(OCc3ccc(Cl)cc3)c3ccccc3[n+]2[O-])c1,1410 cells,3.34 (active)
O=[N+]([O-])c1ccccc1NCc1ccccc1Cl,1120 cells,0.76 (inactive)
COc1ccc(OC)c(S(=O)(=O)NCCC(C)C)c1,1220 cells,-0.95 (inactive)
COc1ccc(-c2nc(CCNC(=O)c3ccc(Br)o3)cs2)cc1,1790 cells,-0.21 (inactive)
Cc1ccc(-c2nnn(CC(=O)N(CCO)C(C(=O)NC(C)(C)C)c3ccncc3)n2)cc1 (centres undefined),1330 cells,-0.54 (inactive)
Cc1nc(COc2cccc(Cl)c2)sc1C(=O)/C=C/N(C)C,1040 cells,0.55 (inactive)
Cc1ccc(OCC(=O)c2cc(C)n(Cc3ccco3)c2C)c([N+](=O)[O-])n1,717 cells,0.32 (inactive)
